Results reported in PubChem BioAssay (EPA / NIEHS).
Values joined by “and” are separate entries in the source; they are usually repeats but may differ in a detail not shown here. Identical values can stand only once. Results filed as inconclusive are left out. Where a structure was tested more than once in an assay, its records may differ in their call. Active and inactive are the calls of the source. How the source made its calls, unless noted: active means hit-call score of the fitted dose curve at least 0.9, where 1 is the maximum; inactive means score below 0.9.

What was measured:
[1] = biological target: Estrogen-related receptor gamma (Homo sapiens) (UniProt P62508); assay: ATG_ERRg_TRANS: Attagene TRANS-FACTORIAL HepG2 Assay for human Estrogen-Related Receptor gamma (ERRg) (AID 2282977; active means hit-call score of the fitted dose curve at least 0.9, where 1 is the maximum;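 further: hits increase reporter signal over DMSO so potencies reflect activators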); settings: HepG2 Attagene TRANS reporter, ERRg transactivation
Outline: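 Transient HepG2 transfectants, 24 h compound exposure, GAL4-UAS reporter mRNA by RT-PCR/6-FAM labelling/capillary electrophoresis; positive direction vs DMSO.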

[2] = ATG_M_06_TRANS: Attagene TRANS-FACTORIAL HepG2 Assay for M06 Transcription Factor (Internal Marker) (AID 2282983; active means hit-call score of the fitted dose curve at least 0.9, where 1 is the maximum); settings: HepG2 Attagene TRANS M06 internal marker reporter
Outline: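 Internal-marker background readout from a multiplexed TRANS reporter system in HepG2; 24 h dosing; mRNA induction quantified by RT-PCR plus capillary electrophoresis fluorescence; DMSO as negative control and baseline.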

[3] = biological target: Nuclear receptor subfamily 4 group A member 2 (Homo sapiens) (UniProt P43354); assay: ATG_NURR1_TRANS: Attagene TRANS-FACTORIAL HepG2 Assay for human Nuclear Receptor Related Protein 1 (NURR1) (AID 2282985; active means hit-call score of the fitted dose curve at least 0.9, where 1 is the maximum); settings: HepG2 Attagene TRANS reporter, mRNA readout
Outline: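 HepG2 / transient MRTU transfection / 24 h compound exposure / RT-PCR + CE fluorescence of reporter mRNA / gain-of-signal vs DMSO.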

[4] = biological target: Transcriptional activator Myb (Homo sapiens) (UniProt P10242); assay: ATG_Myb_CIS: Attagene CIS-FACTORIAL HepG2 Assay for human Myeloblastosis (Myb) Proto-Oncogene Transcription Factor (AID 2282986); settings: HepG2 Attagene CIS-FACTORIAL Myb reporter transcription; actives raise or lower the signal
Outline: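 Transiently transfected HepG2 cells carrying a multiplexed cis-promoter reporter set report endogenous Myb activity after 24 h compound exposure. Reporter mRNA is read by RT-PCR with capillary electrophoresis of fluorescent products, fitted bidirectionally against DMSO.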

[5] = biological target: Nuclear respiratory factor 1 (Homo sapiens) (UniProt Q16656); assay: ATG_NRF1_CIS: Attagene CIS-FACTORIAL HepG2 Assay for human Nuclear Respiratory Factor 1 (NRF1) Orphan Gene (AID 2282987); settings: HepG2 NRF1 cis-element reporter, Attagene multiplex; actives raise or lower the signal
Outline: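 HepG2 cells transiently transfected with multiple cis-regulated reporter units, exposed 24 h. Reporter mRNAs measured by RT-PCR, fluorescent labelling, HpaI digestion and capillary electrophoresis; bidirectional fitting against DMSO.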

[6] = ATG_NFI_CIS: Attagene CIS-FACTORIAL HepG2 Assay for human Nuclear Factor I (NFI) (AID 2282989); settings: HepG2 cis-regulatory reporter, NFI response element transcription; actives raise or lower the signal
Outline: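 Reporter transcription driven by endogenous transcription factors in HepG2 cells; 24 h treatment. Quantitation by labelled RT-PCR fragments on capillary electrophoresis, gain- or loss-of-signal relative to DMSO.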

[7] = ATG_NF_kB_CIS: Attagene CIS-FACTORIAL HepG2 Assay for human Nuclear Factor Kappa B (NF-kB) (AID 2282991); settings: HepG2 Attagene cis-factorial NF-kB reporter mRNA; actives raise or lower the signal
Outline: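 HepG2 cells transfected with cis-promoter-driven reporter units, so endogenous transcription factor activity is measured. Reporter mRNA quantified 24 h after dosing by RT-PCR and capillary electrophoresis, with bidirectional fitting against DMSO.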

[8] = ATG_NRF2_ARE_CIS: Attagene CIS-FACTORIAL HepG2 Assay for human Nuclear Factor Erythroid 2 Related Factor 2 (NFR2) response to Antioxidant Response Elements (ARE) (AID 2282992); settings: HepG2 Attagene ARE/NRF2 reporter, transcription factor activity; actives raise or lower the signal;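 on AC50: reporter mRNA level measured by RT-PCR and capillary electrophoresis fluorescence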
Outline: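 HepG2 cells transiently transfected with multiplexed cis-element reporter constructs, 24 h after chemical dosing; reporter mRNA quantified by RT-PCR, fluorescent primer extension, HpaI digestion and capillary electrophoresis. Bidirectional fit relative to DMSO.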

[9] = ATG_Oct_MLP_CIS: Attagene CIS-FACTORIAL HepG2 Assay for human Octamer-Binding Transcription Factor (Oct) (AID 2282993); settings: HepG2 Attagene cis-factorial Oct reporter, mRNA; actives raise or lower the signal
Outline: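 Transfected HepG2 cells, 24 h treatment. Reporter mRNA quantified by RT-PCR–capillary electrophoresis; bidirectional fitting against DMSO.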

[10] = biological target: Cellular tumor antigen p53 (Homo sapiens) (UniProt P04637); assay: ATG_p53_CIS: Attagene CIS-FACTORIAL HepG2 Assay for human p53 Transcription Factor (AID 2282994); settings: HepG2 p53 cis-element reporter, Attagene mRNA; actives raise or lower the signal
Outline: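 HepG2 cells transiently transfected with cis-regulated multiple reporter transcription units, dosed 24 h. Reporter mRNA measured by RT-PCR, 6-FAM primer extension, HpaI digestion and capillary electrophoresis; bidirectional fit relative to DMSO.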

[11] = biological target: Glucocorticoid receptor (Homo sapiens) (UniProt P04150); assay: ATG_GR_TRANS: Attagene TRANS-FACTORIAL HepG2 Assay for human Glucocorticoid Receptor (GR) (AID 2282978; active means hit-call score of the fitted dose curve at least 0.9, where 1 is the maximum;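 further: activators score as hits since higher reporter transcript over DMSO is fitted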); settings: HepG2 Attagene TRANS GR reporter, mRNA transcription
Outline: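 HepG2 cells transiently transfected with GAL4-UAS reporter units and exogenous GR-Gal4 chimera, dosed 24 h. Reporter mRNA by RT-PCR, FAM labeling, HpaI digest and capillary electrophoresis; gain-of-signal fit versus DMSO.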

[12] = biological target: Oxysterols receptor LXR-alpha (Homo sapiens) (UniProt Q13133); assay: ATG_LXRa_TRANS: Attagene TRANS-FACTORIAL HepG2 Assay for human Liver X Receptor alpha (LXRa) (AID 2282980; active means hit-call score of the fitted dose curve at least 0.9, where 1 is the maximum); settings: HepG2 Attagene TRANS reporter, LXRa transactivation
Outline: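 In this multiplexed TRANS system, compounds act on HepG2 cells carrying GAL4-UAS reporter units and a receptor-GAL4 fusion for 24 h. Induced reporter RNA is amplified, fluorescently labelled and sized by capillary electrophoresis, with DMSO as baseline.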

[13] = biological target: Oxysterols receptor LXR-beta (Homo sapiens) (UniProt P55055); assay: ATG_LXRb_TRANS: Attagene TRANS-FACTORIAL HepG2 Assay for human Liver X Receptor beta (LXRb) (AID 2282981; active means hit-call score of the fitted dose curve at least 0.9, where 1 is the maximum); settings: HepG2 Attagene TRANS GAL4-LXRb reporter, mRNA
Outline: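 Gain-of-signal mRNA reporter endpoint, DMSO as negative control. Transiently transfected HepG2 cells carrying the NR-Gal4 chimera and GAL4-UAS reporter units were treated 24 h; transcripts quantified by RT-PCR and capillary electrophoresis fluorescence.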

[14] = biological target: Hepatocyte nuclear factor 4-alpha (Homo sapiens) (UniProt P41235); assay: ATG_HNF4a_TRANS: Attagene TRANS-FACTORIAL HepG2 Assay for human Hepatocyte Nuclear Factor 4 alpha (HNF4a) (AID 2282982; active means hit-call score of the fitted dose curve at least 0.9, where 1 is the maximum); settings: HepG2 HNF4a transactivation reporter, mRNA readout
Outline: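 Gain-of-signal mRNA induction, relative to DMSO vehicle, was read after 24 h compound treatment of HepG2 cells bearing transfected GAL4-UAS reporters. Detection used RT-PCR, 6-FAM primer extension and capillary electrophoresis.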

[15] = ATG_M_32_TRANS: Attagene TRANS-FACTORIAL HepG2 Assay for M32 Transcription Factor (Internal Marker) (AID 2282984; active means hit-call score of the fitted dose curve at least 0.9, where 1 is the maximum;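 further: transcript level of a background control reporter unit measured by RT-PCR and capillary electrophoresis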); settings: HepG2 Attagene TRANS M32 internal marker reporter
Outline: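 Capillary electrophoresis of 6-FAM-labelled reporter fragments gives the signal; data fitted for gain over DMSO negative control. Source: HepG2 cells bearing transient multiple reporter transcription units, 24 h exposure.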

[16] = biological target: Myc proto-oncogene protein (Homo sapiens) (UniProt P01106); assay: ATG_Myc_CIS: Attagene CIS-FACTORIAL HepG2 Assay for human Myelocytomatosis (Myc) Proto-Oncogene Transcription Factor (AID 2282990); settings: HepG2, Attagene cis-reporter transcription factor activity; actives raise or lower the signal
Outline: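 Read-out: fluorescent reporter mRNA fragments resolved by capillary electrophoresis after RT-PCR. Human HepG2 liver cells carried transfected cis-element reporter units and were dosed for 24 h. Gain or loss of signal fitted relative to DMSO baseline.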

[17] = biological target: Bile acid receptor (Homo sapiens) (UniProt Q96RI1); assay: ATG_FXR_TRANS: Attagene TRANS-FACTORIAL HepG2 Assay for Farnesoid X Receptor (FXR) (AID 2282979; active means hit-call score of the fitted dose curve at least 0.9, where 1 is the maximum;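 further: hits raise reporter mRNA above DMSO so AC50 marks FXR activation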); settings: HepG2 Attagene TRANS FXR-GAL4 reporter transcription
Outline: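 After 24 h chemical treatment of transfected HepG2 cells, GAL4-UAS reporter transcripts driven by an exogenous FXR-GAL4 fusion were measured by RT-PCR and capillary electrophoresis. Increases over DMSO were fitted.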

[18] = BSK_3C_TissueFactor: BioMAP Diversity Plus: 3C Assay for Tissue Factor Biomarker Activity (AID 2282997); settings: BioMAP 3C HUVEC, tissue factor biomarker readout; actives raise or lower the signal
Outline: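 Endothelial monolayers (human umbilical vein, primary) are dosed, incubated 24 h, and assayed for Tissue Factor by ELISA; DMSO serves as negative control for bidirectional fitting.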

[19] = BSK_3C_uPAR: BioMAP Diversity Plus: 3C Assay for Urokinase-type plasminogen activator receptor (uPAR) Biomarker Activity (AID 2282998); settings: BioMAP 3C HUVEC, uPAR biomarker ELISA; actives raise or lower the signal
Outline: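 Readout: ELISA for surface uPAR. System: human umbilical vein endothelial primary cells, 24 h after chemical exposure. Analysis: bidirectional fit, DMSO baseline.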

[20] = BSK_3C_VCAM1: BioMAP Diversity Plus: 3C Assay for Vascular cell adhesion molecule 1 (VCAM1) Biomarker Activity (AID 2282999); settings: BioMAP 3C HUVEC, VCAM1 ELISA, cytokine-stimulated; actives raise or lower the signal
Outline: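 Human umbilical vein endothelial cells (3C system), biomarker read by ELISA 24 h after dosing; bidirectional fit against DMSO baseline. Cytotoxicity tracked by SRB total-protein staining in parallel cultures at biomarker time.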

Measured: AC50

Transcriptional activator Myb (Homo sapiens), sequence (P10242 whole entry, looked up): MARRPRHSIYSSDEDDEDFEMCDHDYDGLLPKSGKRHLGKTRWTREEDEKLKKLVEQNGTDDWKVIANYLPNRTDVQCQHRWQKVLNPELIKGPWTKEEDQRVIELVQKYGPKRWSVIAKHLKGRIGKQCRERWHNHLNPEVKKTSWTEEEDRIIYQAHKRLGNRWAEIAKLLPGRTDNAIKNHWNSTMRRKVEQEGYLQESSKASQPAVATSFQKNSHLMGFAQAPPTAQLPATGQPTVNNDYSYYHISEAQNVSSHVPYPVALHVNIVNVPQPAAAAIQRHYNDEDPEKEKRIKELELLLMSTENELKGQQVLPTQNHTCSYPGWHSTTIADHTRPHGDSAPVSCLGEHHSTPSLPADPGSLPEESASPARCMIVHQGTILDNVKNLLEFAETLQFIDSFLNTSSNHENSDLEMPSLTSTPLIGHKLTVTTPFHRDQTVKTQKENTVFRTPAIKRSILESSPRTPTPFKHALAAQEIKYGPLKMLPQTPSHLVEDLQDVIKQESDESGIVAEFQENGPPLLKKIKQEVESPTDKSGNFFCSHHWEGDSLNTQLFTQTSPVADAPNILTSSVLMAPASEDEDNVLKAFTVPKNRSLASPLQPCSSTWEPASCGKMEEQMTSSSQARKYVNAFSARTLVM
Hepatocyte nuclear factor 4-alpha (Homo sapiens), sequence (P41235 whole entry, looked up, the tested form may be a part): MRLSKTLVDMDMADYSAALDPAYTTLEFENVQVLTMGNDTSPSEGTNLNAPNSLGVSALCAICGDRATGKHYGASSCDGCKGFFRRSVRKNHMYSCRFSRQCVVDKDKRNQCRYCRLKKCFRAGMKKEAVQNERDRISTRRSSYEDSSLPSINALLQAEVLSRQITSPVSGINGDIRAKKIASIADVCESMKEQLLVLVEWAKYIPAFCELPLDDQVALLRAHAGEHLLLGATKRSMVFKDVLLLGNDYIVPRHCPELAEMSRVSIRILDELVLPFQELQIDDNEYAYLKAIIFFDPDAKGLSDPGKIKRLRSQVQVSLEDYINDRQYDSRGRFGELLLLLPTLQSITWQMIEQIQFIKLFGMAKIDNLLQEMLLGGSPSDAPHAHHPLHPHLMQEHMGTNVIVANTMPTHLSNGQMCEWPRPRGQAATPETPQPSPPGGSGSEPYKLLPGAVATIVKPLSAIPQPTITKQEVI
Nuclear receptor subfamily 4 group A member 2 (Homo sapiens), sequence (P43354 whole entry, looked up): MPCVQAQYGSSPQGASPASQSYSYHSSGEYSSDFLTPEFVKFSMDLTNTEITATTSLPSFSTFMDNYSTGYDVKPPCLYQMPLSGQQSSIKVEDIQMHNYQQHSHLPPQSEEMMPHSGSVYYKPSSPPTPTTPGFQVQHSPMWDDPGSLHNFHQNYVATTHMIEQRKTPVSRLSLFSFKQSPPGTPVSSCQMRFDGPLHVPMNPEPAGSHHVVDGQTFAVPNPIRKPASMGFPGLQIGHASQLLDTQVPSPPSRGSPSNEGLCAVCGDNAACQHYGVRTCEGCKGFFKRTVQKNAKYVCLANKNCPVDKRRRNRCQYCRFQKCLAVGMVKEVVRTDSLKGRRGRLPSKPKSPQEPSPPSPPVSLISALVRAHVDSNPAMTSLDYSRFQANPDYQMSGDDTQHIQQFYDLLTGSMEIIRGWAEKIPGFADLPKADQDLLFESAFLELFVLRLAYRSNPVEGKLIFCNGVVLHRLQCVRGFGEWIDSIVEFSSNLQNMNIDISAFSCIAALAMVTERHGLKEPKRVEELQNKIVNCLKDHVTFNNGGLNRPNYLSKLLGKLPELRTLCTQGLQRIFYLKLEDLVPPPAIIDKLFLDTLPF
Oxysterols receptor LXR-alpha (Homo sapiens), sequence (Q13133 whole entry, looked up, the tested form may be a part): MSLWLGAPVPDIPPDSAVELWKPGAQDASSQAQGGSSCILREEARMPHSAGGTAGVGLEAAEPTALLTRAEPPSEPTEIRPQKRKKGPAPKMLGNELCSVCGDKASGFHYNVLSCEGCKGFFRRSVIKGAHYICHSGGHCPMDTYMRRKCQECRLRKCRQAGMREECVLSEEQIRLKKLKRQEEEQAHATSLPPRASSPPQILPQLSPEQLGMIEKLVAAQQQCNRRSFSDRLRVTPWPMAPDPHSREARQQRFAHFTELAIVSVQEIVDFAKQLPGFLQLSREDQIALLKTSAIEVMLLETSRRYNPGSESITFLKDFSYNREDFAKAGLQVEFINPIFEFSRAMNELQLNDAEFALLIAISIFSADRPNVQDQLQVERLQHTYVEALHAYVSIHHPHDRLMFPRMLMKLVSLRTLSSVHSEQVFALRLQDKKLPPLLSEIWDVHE
Oxysterols receptor LXR-beta (Homo sapiens), sequence (P55055 whole entry, looked up, the tested form may be a part): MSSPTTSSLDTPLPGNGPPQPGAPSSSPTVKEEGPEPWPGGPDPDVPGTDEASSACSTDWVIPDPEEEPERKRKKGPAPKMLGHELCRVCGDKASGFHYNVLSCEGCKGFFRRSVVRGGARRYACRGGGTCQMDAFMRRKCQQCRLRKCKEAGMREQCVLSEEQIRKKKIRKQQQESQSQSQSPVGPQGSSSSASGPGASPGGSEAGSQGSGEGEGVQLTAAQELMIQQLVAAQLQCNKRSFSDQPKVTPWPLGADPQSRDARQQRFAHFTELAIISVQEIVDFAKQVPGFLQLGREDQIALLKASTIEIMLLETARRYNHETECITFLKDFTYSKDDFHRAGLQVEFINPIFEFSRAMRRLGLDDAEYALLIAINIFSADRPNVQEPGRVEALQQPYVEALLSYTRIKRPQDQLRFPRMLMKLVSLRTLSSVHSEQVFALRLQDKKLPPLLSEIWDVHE
Myc proto-oncogene protein (Homo sapiens), sequence (P01106 whole entry, looked up, the tested form may be a part): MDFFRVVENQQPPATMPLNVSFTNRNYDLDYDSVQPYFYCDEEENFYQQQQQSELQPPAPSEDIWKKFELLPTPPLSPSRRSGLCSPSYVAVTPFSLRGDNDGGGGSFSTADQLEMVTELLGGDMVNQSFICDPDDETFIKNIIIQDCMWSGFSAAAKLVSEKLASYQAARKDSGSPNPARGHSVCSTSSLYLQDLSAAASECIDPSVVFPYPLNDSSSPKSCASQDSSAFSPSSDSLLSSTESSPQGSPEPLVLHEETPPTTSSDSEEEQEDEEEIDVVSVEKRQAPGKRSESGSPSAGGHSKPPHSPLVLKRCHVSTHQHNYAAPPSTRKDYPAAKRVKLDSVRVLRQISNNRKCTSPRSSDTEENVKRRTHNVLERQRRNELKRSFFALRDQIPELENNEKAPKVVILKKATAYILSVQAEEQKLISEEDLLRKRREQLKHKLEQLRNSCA
Cellular tumor antigen p53 (Homo sapiens), sequence (P04637 whole entry, looked up): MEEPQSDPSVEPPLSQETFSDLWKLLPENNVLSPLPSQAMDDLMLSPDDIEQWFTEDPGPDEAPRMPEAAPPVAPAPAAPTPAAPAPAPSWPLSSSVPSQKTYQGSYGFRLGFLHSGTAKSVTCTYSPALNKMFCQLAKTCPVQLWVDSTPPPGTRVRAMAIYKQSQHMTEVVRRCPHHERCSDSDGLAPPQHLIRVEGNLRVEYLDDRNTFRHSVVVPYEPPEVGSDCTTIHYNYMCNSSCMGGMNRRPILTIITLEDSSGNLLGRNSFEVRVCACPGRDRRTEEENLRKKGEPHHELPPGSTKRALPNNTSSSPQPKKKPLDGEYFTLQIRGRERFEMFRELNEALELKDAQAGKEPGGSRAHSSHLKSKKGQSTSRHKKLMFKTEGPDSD
Glucocorticoid receptor (Homo sapiens), sequence (P04150 whole entry, looked up, the tested form may be a part): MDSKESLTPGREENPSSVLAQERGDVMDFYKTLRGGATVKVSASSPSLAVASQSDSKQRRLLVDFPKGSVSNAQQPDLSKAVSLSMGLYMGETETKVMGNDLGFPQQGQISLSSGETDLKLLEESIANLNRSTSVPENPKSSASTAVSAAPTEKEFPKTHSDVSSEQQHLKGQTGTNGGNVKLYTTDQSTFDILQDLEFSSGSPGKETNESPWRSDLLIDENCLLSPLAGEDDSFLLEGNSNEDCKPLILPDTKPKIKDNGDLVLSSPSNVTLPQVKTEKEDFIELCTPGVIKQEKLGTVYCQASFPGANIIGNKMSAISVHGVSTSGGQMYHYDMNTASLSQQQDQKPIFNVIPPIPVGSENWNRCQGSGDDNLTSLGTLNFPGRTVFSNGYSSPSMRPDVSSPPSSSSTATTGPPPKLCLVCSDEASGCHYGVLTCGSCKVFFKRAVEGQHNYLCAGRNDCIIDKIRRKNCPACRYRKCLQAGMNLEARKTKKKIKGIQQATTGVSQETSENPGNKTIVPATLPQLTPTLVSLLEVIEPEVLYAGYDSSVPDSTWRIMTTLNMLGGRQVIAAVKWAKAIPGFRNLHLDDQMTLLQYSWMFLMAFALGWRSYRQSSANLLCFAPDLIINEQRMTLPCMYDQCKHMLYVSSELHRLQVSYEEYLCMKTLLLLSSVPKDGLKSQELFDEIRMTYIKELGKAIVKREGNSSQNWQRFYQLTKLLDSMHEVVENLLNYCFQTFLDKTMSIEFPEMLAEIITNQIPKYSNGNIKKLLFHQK
Bile acid receptor (Homo sapiens), sequence (Q96RI1 whole entry, looked up, the tested form may be a part): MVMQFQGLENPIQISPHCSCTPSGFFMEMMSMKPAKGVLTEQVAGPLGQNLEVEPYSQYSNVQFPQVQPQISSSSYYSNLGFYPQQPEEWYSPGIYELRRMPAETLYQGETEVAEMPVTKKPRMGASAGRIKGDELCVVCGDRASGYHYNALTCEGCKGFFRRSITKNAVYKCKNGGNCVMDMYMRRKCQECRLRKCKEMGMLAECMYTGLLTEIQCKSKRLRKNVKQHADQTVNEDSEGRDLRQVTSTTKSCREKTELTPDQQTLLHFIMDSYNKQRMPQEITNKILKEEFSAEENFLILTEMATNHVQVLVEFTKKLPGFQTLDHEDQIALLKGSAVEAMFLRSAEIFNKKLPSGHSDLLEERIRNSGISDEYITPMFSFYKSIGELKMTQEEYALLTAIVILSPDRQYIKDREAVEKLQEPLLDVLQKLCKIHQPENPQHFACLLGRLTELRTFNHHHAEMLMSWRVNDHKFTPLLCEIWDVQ

N#CCCCC(C#N)CCC#N (centres undefined)
inactive: [1] | [2] | [3] | [4] | [5] | [6] | [7] | [8] | [9] | [10]

CCCOC(=O)CC
inactive: [11] | [12] | [13] | [14] | [2] | [15] | [3] | [4] | [5] | [6] | [16] | [8] | [9]

CCCCCC(=O)O[C@]1(C(C)=O)CC[C@H]2[C@@H]3CCC4=CC(=O)CC[C@]4(C)[C@H]3CC[C@@]21C
active: [11] 0.476 µM | [3] 8.77 µM | [5] 8.32 µM | [8] 12.6 µM
inactive: [17] | [12] | [13] | [2] | [15] | [4] | [6] | [16] | [7] | [9] | [10]

CCC=C(C)C=O
inactive: [11] | [17] | [13] | [14] | [2] | [15] | [3] | [4] | [5] | [6] | [16] | [7] | [8] | [9]

CC1COC(=O)O1 (centres undefined)
inactive: [11] | [12] | [13] | [2] | [15] | [4] | [5] | [6] | [16] | [8] | [9] | [10]

COc1ccccc1O
inactive: [11] | [17] | [13] | [4] | [5] | [6] | [16] | [7] | [8] | [9] | [10]

CCC(C)(C)c1cc(O)c(C(C)(C)CC)cc1O
active: [17] 3.06 µM | [4] 9.69 µM | [6] 5.78 µM | [7] 60.4 µM | [8] 3.81 µM
inactive: [11] | [12] | [2] | [9]

NS(=O)(=O)c1cc(C(=O)O)c(NCc2ccco2)cc1Cl
inactive: [1] | [2] | [4] | [16] | [9]

C=CC(C)(CCC=C(C)C)OC(=O)CC (centres undefined)
active: [8] 68.1 µM
inactive: [11] | [17] | [13] | [14] | [15] | [3] | [4] | [5] | [6] | [16] | [9] | [10]

CC(C)CCOC(=O)CC(C)C
inactive: [11] | [17] | [12] | [13] | [14] | [3] | [4] | [5] | [6] | [16] | [7] | [8] | [9] | [10]
